Data reported in ChEMBL document CHEMBL4303122, “Identification of potential treatments for COVID-19 through artificial intelligence-enabled phenomic analysis of human cells infected with SARS-CoV-2” (2020).
Over roughly 1,600 compounds, “Hit score” has its median near 0.13; the highest 2% begin near 0.46. This excerpt belongs to a sample that is enriched for the highest values.

Each molecule was assayed on SARS-CoV-2 (assay: Antiviral activity against SARS-CoV-2 (USA-WA1/2020 strain) measured by imaging in HRCE cells at MOI 0.4 after 96 hrs (reported as hit score from 0-1 for on-disease vs off-disease activity: scores >0.6 considered hits)).
Assay type: functional, Homo sapiens

Compound | Hit score
CN(C)C(=O)Oc1cc(OC(=O)N(C)C)cc(C(O)CNC(C)(C)C)c1 (stereo not drawn) [BAMBUTEROL] | 0.1323
CC(=O)c1c(C)c2cnc(Nc3ccc(N4CCNCC4)cn3)nc2n(C2CCCC2)c1=O [PALBOCICLIB] | 0.007482
CN(C(=O)C(Cl)Cl)c1ccc(O)cc1 [DILOXANIDE] | -0.0329
NC(=O)[C@@H]1CC[C@@H]2CN1C(=O)N2OS(=O)(=O)[O-].[Na+] [AVIBACTAM SODIUM] | 0.2969
CC(C)NC[C@H](O)COc1ccc(CCOCC2CC2)cc1 [LEVOBETAXOLOL] | 0.4949
C[C@H](Nc1ncnc2nc[nH]c12)c1cc2cccc(Cl)c2c(=O)n1-c1ccccc1 [DUVELISIB] | 0.6035
C=C1/C(=C\C=C2/CCC[C@]3(C)[C@@H]([C@H](C)CC[C@@H](O)C(C)C)CC[C@@H]23)C[C@@H](O)C[C@@H]1O [TACALCITOL] | 0.4469
Clc1ccc(C(OCCN2CCCCC2)c2ccccc2)cc1 (stereo not given) [CLOPERASTINE] | 0.5618
Cc1ccc(Cl)c(OCC(O)CNC(C)(C)C)c1 (stereo not given) [BUPRANOLOL] | 0.4669
C=C1c2c(Cl)ccc(O)c2C(=O)C2=C(O)[C@]3(O)C(=O)C(C(N)=O)=C(O)[C@@H](N(C)C)[C@@H]3[C@@H](O)[C@H]12.O=C(O)c1cc(S(=O)(=O)O)ccc1O [MECLOCYCLINE SULFOSALICYLATE] | 0.1338
CCOc1nc2cccc(C(=O)O)c2n1Cc1ccc(-c2ccccc2-c2noc(=O)[nH]2)cc1 [AZILSARTAN] | 0.1513
COc1ccc(NC(=O)c2ccc(C(=N)N(C)C)cc2)c(C(=O)Nc2ccc(Cl)cn2)c1 [BETRIXABAN] | 0.004778
C=C1CC[C@H](O)C/C1=C/C=C1\CCC[C@]2(C)[C@@H]([C@H](C)CCCC(C)C)CC[C@@H]12 [CHOLECALCIFEROL] | 0.2186
C[C@]1(Cn2ccnn2)[C@H](C(=O)O)N2C(=O)C[C@H]2S1(=O)=O [TAZOBACTAM] | 0.04532
COc1ccc(CN2CCN(C(c3ccc(F)cc3)c3ccc(F)cc3)CC2)c(OC)c1OC [LOMERIZINE] | -0.04979
Nc1ncnc2c1ncn2[C@@H]1O[C@H](CO)[C@@H](O)[C@@H]1O [VIDARABINE] | -0.02251
CCOC(=O)[C@H]1O[C@@H]1C(=O)N[C@@H](CC(C)C)C(=O)NCCC(C)C [ALOXISTATIN] | 0.7896
CCCCCCCCCCCCCCCC(=O)O[C@@H]1[C@@H](O)[C@@H](O)[C@@H]([C@H](NC(=O)[C@@H]2C[C@@H](CCC)CN2C)[C@H](C)Cl)O[C@@H]1SC [CLINDAMYCIN PALMITATE] | 0.1881
Cc1ccccc1C(=O)Nc1ccc(C(=O)N2CCCC(N(C)C)c3ccccc32)cc1 (stereo not given) [MOZAVAPTAN] | 0.1836
CC(C)NCC(O)COc1ccc(CCOCC2CC2)cc1 (stereo not drawn) [BETAXOLOL] | 0.2742
N=C(N)c1ccc(/C=C/c2ccc(C(=N)N)cc2O)cc1 [HYDROXYSTILBAMIDINE] | 0.4886
C[C@@H]1CCO[C@H]2Cn3cc(C(=O)NCc4ccc(F)cc4F)c(=O)c(O)c3C(=O)N12 [DOLUTEGRAVIR] | -0.02185

Compound | Hit score
Cn1cnc2c(F)c(Nc3ccc(Br)cc3F)c(C(=O)NOCCO)cc21 [BINIMETINIB] | 0.0233
CC(C)NCC(O)COc1cccc2ccccc12 (stereo not given) [PROPRANOLOL] | 0.3664
N[C@@H](CCN[C@@H](CCN1CC[C@H]1C(=O)O)C(=O)O)C(=O)O | 0.1041
CC(C)(C)NCC(O)c1cc(Cl)c(N)c(C(F)(F)F)c1 (stereo not given) [MABUTEROL] | -0.1589
Cc1c(Cl)c(C)[n+]([O-])c(Cl)c1-c1noc(-c2cc(O)c(O)c([N+](=O)[O-])c2)n1 [OPICAPONE] | -0.07412
COc1ccc2c3c1O[C@H]1C[C@@H](O)C=C[C@@]31CCN(C)C2 [GALANTAMINE] | 0.2532
Cc1ccc(NC(=O)c2ccc(CN3CCN(C)CC3)cc2)cc1Nc1nccc(-c2cccnc2)n1 [IMATINIB] | 0.06765
C[C@]12CC[C@@H]3c4ccc(O)cc4CC[C@H]3[C@@H]1CC[C@@H]2OC(=O)CCC1CCCC1 [ESTRADIOL CYPIONATE] | 0.1681
C/C=C/C[C@@H](C)[C@@H](O)[C@H]1C(=O)N[C@@H](CC)C(=O)N(C)CC(=O)N(C)[C@@H](CC(C)C)C(=O)N[C@@H](C(C)C)C(=O)N(C)[C@@H](CC(C)C)C(=O)N[C@@H](C)C(=O)N[C@H](C)C(=O)N(C)[C@@H](CC(C)C)C(=O)N(C)[C@@H](CC(C)C)C(=O)N(C)[C@@H](C(C)C)C(=O)N1C [CYCLOSPORINE] | 0.07198
CO/N=C(\C(=O)N[C@@H]1C(=O)N2C(C(=O)[O-])=C(C[n+]3cccc4c3CCC4)CS[C@H]12)c1csc(N)n1 [CEFPIROME] | 0.1204
C[C@]12CC[C@H]3[C@@H](CC[C@@]45O[C@@H]4C(O)=C(C#N)C[C@]35C)[C@@H]1CC[C@@H]2O [TRILOSTANE] | 0.3178
C=CCOc1ccccc1OCC(O)CNC(C)C (stereo not given) [OXPRENOLOL] | 0.08363
N#C[C@@]1(c2ccc3c(N)ncnn23)O[C@H](CO)[C@@H](O)[C@H]1O [GS-441524] | 0.865
CCn1c(=O)c2c(nc(/C=C/c3ccc(OC)c(OC)c3)n2C)n(CC)c1=O [ISTRADEFYLLINE] | 0.1372
COc1cc2nccc(Oc3ccc(NC(=O)Nc4cc(C)on4)c(Cl)c3)c2cc1OC [TIVOZANIB] | 0.1611
CC(C)(C)NC[C@H](O)COc1ccccc1C1CCCC1 [PENBUTOLOL] | 0.4905
CC(C)NCC(O)COc1cccc2[nH]c3ccccc3c12 (stereo not given) [CARAZOLOL] | 0.4815
CC(C)NCC(O)COc1cccc2[nH]ccc12 (stereo not given) [PINDOLOL] | 0.3758
OC(CCN1CCCC1)(c1ccccc1)C1CCCCC1 (stereo not given) [PROCYCLIDINE] | 0.2175
CCCC(CCC)C(=O)O.CCCC(CCC)C(=O)[O-].[Na+] [DIVALPROEX SODIUM] | 0.2277
COc1cc(Nc2ncc(F)c(Nc3ccc4c(n3)NC(=O)C(C)(C)O4)n2)cc(OC)c1OC [R-406] | 0.1646
N=C(NCCCCCCNC(=N)NC(=N)Nc1ccc(Cl)cc1)NC(=N)Nc1ccc(Cl)cc1 [CHLORHEXIDINE] | 0.08739

Compound | Hit score
CO[C@H]1C[C@@H]2CC[C@@H](C)[C@@](O)(O2)C(=O)C(=O)N2CCCC[C@H]2C(=O)O[C@H]([C@H](C)C[C@@H]2CC[C@@H](OCCO)[C@H](OC)C2)CC(=O)[C@H](C)/C=C(\C)[C@@H](O)[C@@H](OC)C(=O)[C@H](C)C[C@H](C)/C=C/C=C/C=C/1C [EVEROLIMUS] | 0.4984
CC(C)(C)NCC(O)c1cc(Cl)c(N)c(Cl)c1 (stereo not given) [CLENBUTEROL] | -0.07437
CCC(C)(Oc1ccc(C2(c3ccc(OC(C)(CC)C(=O)O)cc3)CCCCC2)cc1)C(=O)O (stereo not drawn) [CLINOFIBRATE] | 0.1194
O=C(Nc1ccc(Cl)cc1)Nc1ccc(Cl)c(Cl)c1 [TRICLOCARBAN] | 0.4616
Cc1cn(-c2cc(NC(=O)c3ccc(C)c(Nc4nccc(-c5cccnc5)n4)c3)cc(C(F)(F)F)c2)cn1 [NILOTINIB] | 0.4816
CC1(C)O[C@@H]2[C@@H](CO[C@@]3(COS(N)(=O)=O)OC(C)(C)O[C@@H]23)O1 [TOPIRAMATE] | 0.1748
CC[C@H](Nc1ncnc2[nH]cnc12)c1nc2cccc(F)c2c(=O)n1-c1ccccc1 [IDELALISIB] | 0.4259
C=CCN1CC[C@]23c4c5ccc(O)c4O[C@H]2[C@@H](OCCOCCOCCOCCOCCOCCOCCOC)CC[C@@]3(O)[C@H]1C5 [NALOXEGOL] | 0.106
CCCC[C@H](NC(=O)[C@@H]1[C@@H]2[C@H](CN1C(=O)[C@@H](NC(=O)NC1(CS(=O)(=O)C(C)(C)C)CCCCC1)C(C)(C)C)C2(C)C)C(=O)C(=O)NC1CC1 | 0.1004
COc1cc2c(Oc3ccc4[nH]c(C)cc4c3F)ccnc2cc1OCC1(N)CC1 [CATEQUENTINIB] | 0.165
O=P(O)(O)C(Sc1ccc(Cl)cc1)P(=O)(O)O [TILUDRONIC ACID] | 0.04613
CCCN[C@@H]1CCc2nc(N)sc2C1 [DEXPRAMIPEXOLE] | 0.07275
OC[C@H]1OC(O)[C@H](O)[C@@H](O)[C@@H]1O (stereo not given in full) [DEXTROSE] | 0.07162
COc1ccccc1OCCNCC(O)COc1cccc2[nH]c3ccccc3c12 (stereo not given) [CARVEDILOL] | 0.5244
C#Cc1cccc(Nc2ncnc3cc4c(cc23)OCCOCCOCCO4)c1 [ICOTINIB] | 0.1043
N#Cc1cc2c(cc1[N+](=O)[O-])=NC(=O)C(=O)N=2 | 0.1284
O=C(O)c1ccc(NC(=O)[C@H](Cc2ccc(O)cc2)NC(=O)c2ccccc2)cc1 [BENTIROMIDE] | 0.2686
CCCCCC(=O)O[C@]1(C(C)=O)CC[C@H]2[C@@H]3CCC4=CC(=O)CC[C@]4(C)[C@H]3CC[C@@]21C [HYDROXYPROGESTERONE CAPROATE] | 0.1371
C[C@H]1[C@H](OC(=O)CCC(=O)O)O[C@@H]2O[C@@]3(C)CC[C@H]4[C@H](C)CC[C@@H]1[C@@]24OO3 [ARTESUNATE] | 0.2142
OC(CCN1CCCCC1)(c1ccccc1)c1ccccc1 [PRIDINOL] | 0.1349
O=c1ncnc2n([C@H]3O[C@@H](CO)[C@H](O)[C@@H]3O)[nH]cc1-2 [ALLOPURINOL RIBOSIDE] | 0.1953
